Records with an inconclusive call do not appear. A call without a number means that no potency is given here. The source made the active and inactive calls. Unless noted, calls come from the whole dose curve; as a rule, active = well fitted curve in the direction sought with a large enough effect in the repeat runs; inconclusive = weak or mixed curves; inactive = no such curve, though single readings can be large; an effect the other way counts as inactive or inconclusive.
What was measured:
[1] = qHTS assay to identify small molecule agonists of the sonic hedgehog signaling (Shh) pathway (AID 1259368; calls by dose curve;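 note: NIH/3T3-derived 3T3Gli1-Luc cells carrying a stable Gli1-driven firefly luciferase reporter; series mostly up to about 92 µM; nearly all actives have a fitted effect of over 15% in size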)
In short: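 Luminescence was read after 30 min at room temperature with luciferase reagent. Before that, 3T3Gli1-Luc cells (NIH/3T3 clone, stable Gli1-Luc reporter; 2,000/well) were exposed to compounds for 24 hr at 37C, 5% CO2, compounds being added 4 hr post-plating.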

[2] = qHTS assay to identify small molecule agonists of the androgen receptor (AR) signaling pathway in the presence of an antagonist - cell viability counter screen (AID 1259379); note: nearly all actives have a fitted effect of over 25% in size; note: potency is the fitted concentration of half-maximal effect
In short: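 Cytotoxicity counter-screen run in the same wells as the nilutamide-challenged (3.0 µM final) AR agonist assay in MDA-kb2 cells. Compounds tested at 15 concentrations for 16 h, 37 °C without CO2; CellTiter-Fluor fluorescence read.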

[3] = qHTS assay to identify small molecule agonists of the estrogen receptor beta (ER-beta) signaling pathway - cell viability counter screen (AID 1259380); note: nearly all actives have a fitted effect of over 30% in size; note: potency is the fitted concentration of half-maximal effect
In short: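 Cell viability counter screen: CellTiter-Glo luminescence (30 min, room temperature) measured in the same wells as the beta-lactamase readout, after 16 hr compound exposure at 37C of ER-beta-bla HEK293T cells in 2% charcoal-stripped FBS medium.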

[4] = qHTS assay to identify small molecule antagonists of the estrogen receptor beta (ER-beta) signaling pathway - cell viability counter screen (AID 1259382); note: nearly all actives have a fitted effect of over 55% in size; note: potency is the fitted concentration of half-maximal effect
In short: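 Cytotoxicity was measured in the same wells by CellTiter-Glo luminescence after 30 min at room temperature. Cells were ER-beta-bla HEK293T in charcoal-stripped serum, given compound together with 1 nM E2 and incubated 16 h at 37C.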

[5] = qHTS assay to identify small molecule agonists or antagonists of the thyroid stimulating hormone receptor (TSHR) signaling pathway - wild type cell line counter screen (AID 1259384; calls by dose curve)
In short: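 Wild-type Hek293 cells, 800/well, 18 h at 37C, then compound with Ro20-1724 for 30 min RT. cAMP by HTRF (cAMP-d2/anti-cAMP cryptate), 1 h RT, fluorescence read. 15 concentrations, triplicates.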

[6] = biological target: Thyrotropin receptor (Homo sapiens) (UniProt P16473); experiment: qHTS assay to identify small molecule antagonists of the thyroid stimulating hormone receptor (TSHR) signaling pathway (AID 1259385; calls by dose curve; note: nearly all actives have a fitted effect of over 20% in size)
In short: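 TSHR-HEK293 cells (800/well) plated 18 h, then compounds with Ro20-1724 and TSH at 1.5 ng/mL final, 30 min at room temperature. cAMP quantified by HTRF (cAMP-d2/anti-cAMP-cryptate, 1 h); 15 concentrations in triplicate.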

[7] = qHTS assay to identify small molecule agonists of the estrogen receptor alpha (ER-alpha) signaling pathway in the presence of an antagonist - cell viability counter screen (AID 1259386); note: series mostly up to about 92 µM; nearly all actives have a fitted effect of over 30% in size
In short: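 Compounds tested at 15 concentrations for 22 h at 37C alongside 10.0nM (final) ICI-182,780 antagonist, in VM7Luc4E2 cells grown in phenol red-free, charcoal-stripped medium. Viability read by CellTiter-Fluor fluorescence after 1 h reagent incubation.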

[8] = biological target: Progesterone receptor (Homo sapiens) (UniProt P06401); experiment: qHTS assay to identify small molecule agonists of the progesterone receptor (PR) signaling pathway (AID 1346784; calls by dose curve; note: nearly all actives have a fitted effect of over 30% in size)
In short: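 Seed PR-UAS-bla HEK 293T cells (2% charcoal-stripped FBS), incubate 6 hr at 37C; add compounds in DMSO, 16 hr at 37C; add LiveBLAzer B/G substrate, 2 hr RT; read fluorescence intensity.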

[9] = biological target: Progesterone receptor (Homo sapiens) (UniProt P06401); experiment: qHTS assay to identify small molecule antagonists of the progesterone receptor (PR) signaling pathway (AID 1346795; active = well fitted inhibition curve with a large enough effect in the signal ratio in the repeat runs, not every such curve was filed as active; the % refers to the signal ratio; note: potency is the fitted concentration of half-maximal effect)
In short: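 Screening used a GripTite HEK293T line with PR-responsive UAS-beta-lactamase. Cells were challenged with compound in the presence of 1 nM R5020 final for 16 hr at 37C; B/G FRET substrate, 2 hr room temperature, fluorescence.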

[10] = qHTS assay to identify small molecule antagonists of the progesterone receptor (PR) signaling pathway - cell viability counter screen (AID 1346798); note: nearly all actives have a fitted effect of over 50% in size; note: potency is the fitted concentration of half-maximal effect
In short: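 Measures cytotoxicity in parallel with the PR antagonist reporter read: HEK293T PR-UAS-bla cells get compound and R5020 for 16 hr, and remaining viable cells are quantified by CellTiter-Glo luminescence.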

[11] = qHTS assay to identify small molecule agonists of the progesterone receptor (PR) signaling pathway - cell viability counter screen (AID 1346799; calls by dose curve; note: nearly all actives have a fitted effect of over 45% in size; note: potency is the fitted concentration of half-maximal effect)
In short: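 Using the same plates as the PR reporter screen, HEK293T PR-UAS-bla cells received compounds for 16 hr at 37C and were then lysed with CellTiter-Glo; luminescence was read 30 min later at room temperature.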

[12] = qHTS assay to identify small molecule agonists of the TGF-beta/Smad signaling pathway - cell viability counter screen (AID 1346829); note: top concentration of the series differs between compounds; nearly all actives have a fitted effect of over 45% in size
In short: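 Cytotoxicity counter screen: CellTiter-Glo luminescence (30 min, room temperature) measured in the SBE-bla HEK 293T reporter wells after 5 hr compound treatment at 37 C and the 2 hr substrate step.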

[13] = qHTS assay to identify small molecule agonists of the TGF-beta/Smad signaling pathway (AID 1346859; active = well fitted activation curve with a large enough effect in the signal ratio in the repeat runs, not every such curve was filed as active; the % refers to the signal ratio; note: series mostly up to about 77 µM)
In short: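 Beta-lactamase reporter activity downstream of Smad binding elements was measured in stably transfected HEK 293T cells; compounds were incubated for 5 hr, substrate for 2 hr at room temperature.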

[14] = biological target: Thyrotropin-releasing hormone receptor (Homo sapiens) (UniProt P34981); experiment: qHTS assay to identify small molecule antagonists of the thyrotropin-releasing hormone receptor (TRHR) signaling pathway (AID 1346877; active = well fitted inhibition curve with a large enough effect in the repeat runs, not every such curve was filed as active; note: series mostly up to about 51 µM)
In short: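 Antagonist mode: after a 5 min room-temperature compound exposure, cells were stimulated with 1 nM (final) TRH. Dye-loaded TRHR-HEK293 cells were used, and calcium-dependent fluorescence was followed for 3 min, with 15-point titrations run in triplicate.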

[15] = biological target: Androgen receptor (Homo sapiens) (UniProt P10275); experiment: qHTS assay to identify small molecule agonists of the androgen receptor (AR) signaling pathway in the presence of an antagonist (AID 1259381; calls by dose curve; note: nearly all actives have a fitted effect of over 15% in size)
In short: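 Agonist-mode confirmation run against 3.0 uM final nilutamide: compounds titrated at 15 concentrations onto MDA-kb2 MMTV-luciferase reporter cells. Luminescence measured with ONE-Glo following 16 hr incubation, 37C, 0% CO2.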

[16] = biological target: Estrogen receptor (Homo sapiens) (UniProt P03372); experiment: qHTS assay to identify small molecule agonists of the estrogen receptor alpha (ER-alpha) signaling pathway in the presence of an antagonist (AID 1259383; calls by dose curve; note: nearly all actives have a fitted effect of over 15% in size; note: potency is the fitted concentration of half-maximal effect; for activation: top concentration of the series differs between compounds)
In short: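 Agonist-mode confirmation run in the presence of 10.0nM (final) ICI-182,780 antagonist. The reporter was ERE-driven luciferase in VM7Luc4E2 cells, grown in charcoal-stripped serum. Cells were exposed to 15-concentration compound series for 22hr, then ONE-Glo luminescence was read.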

[17] = qHTS assay to identify small molecule antagonists of the TGF-beta/Smad signaling pathway - cell viability counter screen (AID 1346824); note: nearly all actives have a fitted effect of over 50% in size
In short: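 SBE-bla HEK 293T cells, incubated overnight, then compound plus 0.25 ng/mL TGF-beta1 (stock added) for 5 hr at 37 C. Viability was read in the same wells by CellTiter-Glo luminescence after 30 min at room temperature.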

[18] = biological target: Estrogen receptor beta (Homo sapiens) (UniProt Q92731); experiment: qHTS assay to identify small molecule agonists of the estrogen receptor beta (ER-beta) signaling pathway (AID 1259377; active = well fitted activation curve with a large enough effect in the signal ratio in the repeat runs, not every such curve was filed as active; the % refers to the signal ratio; note: potency is the fitted concentration of half-maximal effect)
In short: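 Screening used GripTite ER-beta-UAS-bla cells held in 2% charcoal-stripped FBS medium. After overnight (16 hr) compound incubation at 37C, beta-lactamase activity was detected with a FRET substrate by fluorescence.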

[19] = biological target: Estrogen receptor beta (Homo sapiens) (UniProt Q92731); experiment: qHTS assay to identify small molecule antagonists of the estrogen receptor beta (ER-beta) signaling pathway (AID 1259378; active = well fitted inhibition curve with a large enough effect in the signal ratio in the repeat runs, not every such curve was filed as active; the % refers to the signal ratio; note: potency is the fitted concentration of half-maximal effect)
In short: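 ER-beta-UAS-bla HEK293T cells in 2% charcoal-stripped FBS medium treated with compound plus 1nM final 17-beta-estradiol for 16 hr at 37C. Beta-lactamase reporter read by FRET substrate fluorescence after 2 hours at room temperature.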

[20] = qHTS assay to identify small molecule antagonists of the sonic hedgehog signaling (Shh) pathway (AID 1259369; calls by dose curve; note: nearly all actives have a fitted effect of over 45% in size)
In short: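 Antagonist mode: compound added to 3T3 Gli1-Luc cells followed by conditioned-medium stimulation, 24 h at 37 C, 5% CO2. Inhibition taken as loss of Gli1-driven luciferase luminescence.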

Chain of Estrogen receptor (Homo sapiens) (P03372 whole entry, looked up): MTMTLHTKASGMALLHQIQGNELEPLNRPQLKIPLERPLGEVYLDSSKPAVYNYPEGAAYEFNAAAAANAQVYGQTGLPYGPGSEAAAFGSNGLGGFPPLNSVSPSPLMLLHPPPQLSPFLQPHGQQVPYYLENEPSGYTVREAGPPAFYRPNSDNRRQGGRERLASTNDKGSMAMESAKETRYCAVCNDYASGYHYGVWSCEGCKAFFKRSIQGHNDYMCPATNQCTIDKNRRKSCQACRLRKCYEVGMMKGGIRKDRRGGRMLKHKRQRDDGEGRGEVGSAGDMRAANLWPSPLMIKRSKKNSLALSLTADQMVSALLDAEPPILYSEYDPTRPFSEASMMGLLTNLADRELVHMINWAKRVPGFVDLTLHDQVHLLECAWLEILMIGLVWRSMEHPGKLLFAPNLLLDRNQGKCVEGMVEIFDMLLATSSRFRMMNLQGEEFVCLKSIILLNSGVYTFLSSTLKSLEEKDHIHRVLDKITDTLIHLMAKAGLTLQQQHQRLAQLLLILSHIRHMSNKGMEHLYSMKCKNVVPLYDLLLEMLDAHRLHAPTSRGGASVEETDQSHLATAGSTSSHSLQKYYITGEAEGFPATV
Chain of Thyrotropin receptor (Homo sapiens) (P16473 whole entry, looked up): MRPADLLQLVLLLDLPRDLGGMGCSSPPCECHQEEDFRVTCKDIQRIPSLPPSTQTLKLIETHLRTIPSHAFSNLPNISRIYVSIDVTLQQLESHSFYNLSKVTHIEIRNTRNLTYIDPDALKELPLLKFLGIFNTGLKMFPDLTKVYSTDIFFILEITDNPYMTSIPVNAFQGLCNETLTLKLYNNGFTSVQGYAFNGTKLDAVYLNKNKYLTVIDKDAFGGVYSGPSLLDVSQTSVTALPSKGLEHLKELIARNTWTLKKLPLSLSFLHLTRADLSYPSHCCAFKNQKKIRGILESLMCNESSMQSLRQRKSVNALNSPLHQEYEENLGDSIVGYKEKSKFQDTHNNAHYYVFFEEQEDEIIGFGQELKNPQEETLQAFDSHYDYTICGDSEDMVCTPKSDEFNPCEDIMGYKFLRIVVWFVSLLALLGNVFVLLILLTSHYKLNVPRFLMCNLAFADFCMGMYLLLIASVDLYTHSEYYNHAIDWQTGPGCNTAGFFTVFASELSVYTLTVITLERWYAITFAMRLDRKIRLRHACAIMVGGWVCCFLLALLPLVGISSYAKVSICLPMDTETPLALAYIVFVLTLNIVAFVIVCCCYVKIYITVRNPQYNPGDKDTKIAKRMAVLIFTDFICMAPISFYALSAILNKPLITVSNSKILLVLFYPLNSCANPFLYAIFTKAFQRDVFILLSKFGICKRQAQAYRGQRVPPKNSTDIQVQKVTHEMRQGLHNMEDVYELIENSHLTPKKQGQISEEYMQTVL
Chain of Thyrotropin-releasing hormone receptor (Homo sapiens) (P34981 whole entry, looked up): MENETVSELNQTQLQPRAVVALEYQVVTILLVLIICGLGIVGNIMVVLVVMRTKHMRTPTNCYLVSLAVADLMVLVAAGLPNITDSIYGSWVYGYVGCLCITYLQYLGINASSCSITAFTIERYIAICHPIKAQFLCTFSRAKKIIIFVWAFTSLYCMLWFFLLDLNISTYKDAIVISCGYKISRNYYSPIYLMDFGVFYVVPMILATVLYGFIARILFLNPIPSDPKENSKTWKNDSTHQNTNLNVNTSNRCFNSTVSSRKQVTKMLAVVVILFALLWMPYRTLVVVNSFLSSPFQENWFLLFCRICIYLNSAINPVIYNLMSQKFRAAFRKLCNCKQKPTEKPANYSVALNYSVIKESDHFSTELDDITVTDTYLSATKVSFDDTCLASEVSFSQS
Chain of Progesterone receptor (Homo sapiens) (P06401 whole entry, looked up): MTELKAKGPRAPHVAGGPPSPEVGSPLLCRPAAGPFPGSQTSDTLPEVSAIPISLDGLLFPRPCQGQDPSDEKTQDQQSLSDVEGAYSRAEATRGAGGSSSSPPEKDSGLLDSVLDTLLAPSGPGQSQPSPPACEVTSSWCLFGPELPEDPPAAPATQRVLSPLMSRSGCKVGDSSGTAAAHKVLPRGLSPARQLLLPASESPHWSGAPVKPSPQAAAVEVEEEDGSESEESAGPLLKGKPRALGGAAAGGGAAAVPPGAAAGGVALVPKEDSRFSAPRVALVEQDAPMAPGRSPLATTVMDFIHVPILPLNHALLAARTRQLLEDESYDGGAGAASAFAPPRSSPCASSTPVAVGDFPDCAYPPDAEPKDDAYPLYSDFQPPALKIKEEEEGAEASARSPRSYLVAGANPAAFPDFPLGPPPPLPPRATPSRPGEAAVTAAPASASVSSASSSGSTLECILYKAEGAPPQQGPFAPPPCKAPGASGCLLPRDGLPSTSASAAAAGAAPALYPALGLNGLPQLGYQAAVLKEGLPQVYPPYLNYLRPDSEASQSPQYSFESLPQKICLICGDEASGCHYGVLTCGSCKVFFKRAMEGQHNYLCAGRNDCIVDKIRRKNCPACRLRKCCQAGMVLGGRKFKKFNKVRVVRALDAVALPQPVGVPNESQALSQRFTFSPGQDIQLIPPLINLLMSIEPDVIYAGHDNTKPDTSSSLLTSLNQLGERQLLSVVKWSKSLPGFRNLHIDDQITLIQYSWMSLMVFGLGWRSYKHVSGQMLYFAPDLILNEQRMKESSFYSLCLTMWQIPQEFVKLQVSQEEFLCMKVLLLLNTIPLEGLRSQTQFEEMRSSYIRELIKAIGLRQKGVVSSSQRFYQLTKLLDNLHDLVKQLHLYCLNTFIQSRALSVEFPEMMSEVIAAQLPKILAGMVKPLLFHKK
Chain of Estrogen receptor beta (Homo sapiens) (Q92731 whole entry, looked up): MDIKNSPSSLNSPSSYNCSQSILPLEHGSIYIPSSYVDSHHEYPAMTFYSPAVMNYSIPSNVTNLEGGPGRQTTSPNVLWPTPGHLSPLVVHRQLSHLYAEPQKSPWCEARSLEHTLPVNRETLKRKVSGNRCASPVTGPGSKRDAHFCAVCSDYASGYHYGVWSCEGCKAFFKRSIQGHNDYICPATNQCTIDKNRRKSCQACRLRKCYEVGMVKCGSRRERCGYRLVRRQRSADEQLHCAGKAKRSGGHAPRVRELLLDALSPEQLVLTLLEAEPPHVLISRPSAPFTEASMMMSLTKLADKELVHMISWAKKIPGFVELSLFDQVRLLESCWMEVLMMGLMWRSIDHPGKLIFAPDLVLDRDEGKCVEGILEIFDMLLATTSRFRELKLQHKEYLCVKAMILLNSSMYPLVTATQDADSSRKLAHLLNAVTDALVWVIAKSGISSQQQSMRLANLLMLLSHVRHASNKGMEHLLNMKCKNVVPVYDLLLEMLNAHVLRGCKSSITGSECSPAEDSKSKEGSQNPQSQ
Chain of Androgen receptor (Homo sapiens) (P10275 whole entry, looked up): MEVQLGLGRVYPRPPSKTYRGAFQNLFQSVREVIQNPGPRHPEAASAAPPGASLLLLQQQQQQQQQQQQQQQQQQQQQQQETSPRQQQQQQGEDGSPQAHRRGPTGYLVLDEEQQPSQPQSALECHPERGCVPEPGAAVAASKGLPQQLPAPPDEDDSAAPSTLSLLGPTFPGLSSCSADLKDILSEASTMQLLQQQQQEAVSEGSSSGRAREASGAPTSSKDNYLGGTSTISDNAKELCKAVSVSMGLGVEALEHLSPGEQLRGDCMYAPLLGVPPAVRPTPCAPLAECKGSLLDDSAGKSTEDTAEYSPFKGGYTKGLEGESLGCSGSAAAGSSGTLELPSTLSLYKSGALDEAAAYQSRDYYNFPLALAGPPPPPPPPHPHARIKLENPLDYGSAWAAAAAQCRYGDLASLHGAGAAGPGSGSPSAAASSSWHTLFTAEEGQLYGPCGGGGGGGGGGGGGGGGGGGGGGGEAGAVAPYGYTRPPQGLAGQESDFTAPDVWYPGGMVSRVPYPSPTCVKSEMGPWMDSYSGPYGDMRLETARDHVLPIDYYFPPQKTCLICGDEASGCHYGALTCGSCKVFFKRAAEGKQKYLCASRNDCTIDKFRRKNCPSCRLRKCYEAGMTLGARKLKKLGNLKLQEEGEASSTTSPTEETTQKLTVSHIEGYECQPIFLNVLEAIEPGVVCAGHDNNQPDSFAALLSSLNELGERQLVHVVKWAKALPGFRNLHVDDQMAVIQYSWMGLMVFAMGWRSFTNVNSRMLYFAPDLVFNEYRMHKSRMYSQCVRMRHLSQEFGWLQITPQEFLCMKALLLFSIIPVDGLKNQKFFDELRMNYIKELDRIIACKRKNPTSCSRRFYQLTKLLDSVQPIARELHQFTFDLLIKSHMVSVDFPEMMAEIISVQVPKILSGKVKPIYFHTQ

| Compound | Potency [1] | Potency [2] | Potency [3] | Potency [4] | outcome [5] | Potency [6] | Potency [7] | Potency [8] | Potency [9] | Potency [10] | Potency [11] | Potency [12] | Potency [13] | outcome [14] | Potency [15] | Potency [16] | Potency [17] | Potency [18] | Potency [19] | Potency [20] |
| --- | --- | --- | --- | --- | --- | --- | --- | --- | --- | --- | --- | --- | --- | --- | --- | --- | --- | --- | --- | --- |
| CC(C)C(O)(c1ccc(OC(F)(F)F)cc1)c1cncnc1 (centres undefined) | inactive | inactive | inactive | inactive | inactive | inactive | inactive | inactive | 30.5 µM (active) | inactive | inactive | inactive | inactive | inactive |  |  |  |  |  |  |
| CCCCCC[C@@H](O)C/C=C\CCCCCCCC(=O)OCC(O)CO (some centres undefined) | inactive | inactive |  |  |  |  | inactive |  | inactive |  | inactive | inactive | inactive | inactive | inactive | inactive | inactive |  |  |  |
| Cc1ccccc1N=C(N)Nc1ccccc1C | inactive | inactive | inactive | inactive | inactive | inactive |  | inactive | inactive | inactive | inactive | inactive | inactive | inactive |  | inactive | inactive |  |  |  |
| O=C(CCc1ccc(O)cc1)c1c(O)cc(O)cc1O | inactive |  | inactive | inactive | inactive | inactive |  | inactive | 31.3 µM (active) |  |  | inactive | inactive | inactive | inactive | 24.9 µM (active) | inactive |  |  |  |
| COC(=O)C1=C(C)NC(C)=C(C(=O)O[C@@H]2CCCN(Cc3ccccc3)C2)[C@@H]1c1cccc([N+](=O)[O-])c1 | inactive |  | inactive | inactive | inactive | inactive | inactive |  |  |  |  | inactive | inactive | inactive |  | inactive |  | inactive | 26.6 µM (active) |  |
| CC1(C)[C@@H](OC(=O)CCC(=O)O)CC[C@]2(C)[C@H]3C(=O)C=C4[C@@H]5C[C@@](C)(C(=O)O)CC[C@]5(C)CC[C@@]4(C)[C@]3(C)CC[C@@H]12 | inactive | inactive | inactive | inactive | inactive | inactive | inactive | inactive | inactive |  | inactive | inactive | inactive | inactive |  |  |  | inactive |  |  |
| CC(CCC(=O)O)C(=O)O (centres undefined) | inactive | inactive | inactive | inactive | inactive | inactive | inactive |  | inactive | inactive | inactive | inactive | inactive |  |  |  | inactive |  | inactive |  |
| COC(=O)CS | inactive |  |  | inactive | inactive | inactive | inactive | inactive | inactive | inactive | inactive | inactive | inactive |  |  | inactive | inactive |  |  |  |
| CCCCCCCCCCC(=O)O | inactive | inactive |  | inactive | inactive | inactive |  | inactive | inactive | inactive | inactive | inactive | inactive | inactive |  | inactive | inactive | inactive |  |  |
| CCC(=O)C1CC(C(C)C)CC=C1C (centres undefined) | inactive |  | inactive | inactive |  |  | inactive | inactive | inactive | inactive | inactive | inactive | inactive |  | inactive | inactive |  |  | inactive |  |
| c1ccc(C[n+]2cccc3ccccc32)cc1 | inactive | 48.6 µM (active) | inactive | inactive | inactive |  | inactive | inactive | inactive | inactive |  |  | inactive |  |  | inactive | inactive | inactive |  |  |
| CC(CN(C)C)C(C)(O)Cc1ccc(Cl)cc1 (centres undefined) | inactive | inactive |  | inactive | inactive | inactive | inactive |  | inactive | inactive | 16.8 µM (active) | inactive | inactive | inactive | inactive | inactive |  |  |  |  |
| CC(C)=CC(=O)C=C(C)C | inactive |  | inactive | inactive | inactive | inactive | inactive | inactive | inactive |  | inactive | inactive | inactive | inactive |  | inactive |  |  | inactive |  |
| C[C@@H](CN(C)C)CN1c2ccccc2Sc2ccccc21 | inactive |  | 18.8 µM (active) | 21.1 µM (active) |  |  | inactive | inactive | 26.6 µM (active) | 18.8 µM (active) | 10.6 µM (active) | inactive | inactive |  |  | inactive | inactive |  | 23.7 µM (active) |  |
| C/C=C(/C(=C/C)c1ccc(O)cc1)c1ccc(O)cc1 | inactive |  | inactive | inactive | inactive | inactive | inactive |  |  | inactive |  | inactive | inactive | inactive |  | 0.015 µM (active) | inactive | 0.0019 µM (active) |  |  |
| CCCCCCCCOc1ccc(C(=O)O)cc1 |  |  |  | inactive | inactive | inactive | inactive | inactive | 48 µM (active) |  |  | inactive | inactive | inactive |  |  | inactive | inactive |  | inactive |
| CC(C)(c1ccccc1)c1ccccc1 | inactive |  | inactive | inactive | inactive | inactive | inactive | inactive | inactive | inactive | inactive | inactive | inactive | inactive |  |  |  |  |  |  |
| CC(CC1c2ccccc2CCc2ccccc21)CN(C)C (centres undefined) | inactive | inactive | 33.5 µM (active) | 21.1 µM (active) |  |  | inactive | inactive |  | 23.7 µM (active) | inactive | inactive | inactive |  |  | inactive | inactive | inactive |  |  |

Source: PubChem BioAssay (Tox21)
